About 3,700 (7%) of roughly 53,000 sequences were called active. Only a selection was taken, and actives are over-represented in it overall. Unmarked numbers belong to inactive results.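 How the source made its calls: active means gene knockdowns whose robust z-score for IL-1 alpha signal is at least 2 or at most -2, so actives lie on both sides; inactive means the rest.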

The text below walks through data of PubChem BioAssay AID1508600 (Functional Genomics Laboratory (NCATS/FGL), 2020).

The test can be described thus: Components of the Cytosolic LPS Sensing Pathway: Gene Identification via Genome-wide siRNA Screen.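 Further: robust z of the log signal after scaling to non-targeting control siRNA wells of the plate.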 Conditions: RAW264.7 macrophages, IL-1a HTRF, actives lie on both sides, screened at 100 nM (by protocol), cells primed 5 h with Pam3CSK4 first. The method, boiled down: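 Cells (RAW264.7, 1×10^4 per well) were transfected with siRNA at 100 nM and cultured 48h at 37 degrees C. Pam3CSK4 was added for 5 hours; LipidA transfection followed for 24 hour. IL-1a was then measured by HTRF.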
As to GGACUUGAACUGAAAAGUUTT against D830013H23Rik, the z-score is 1.01.

Turning to GCUUAUCGAAUUCUUCUCCTT against Cnpy2, the z-score was 0.417.

On to GCUUGAGUAGUGCAGAAACTT against Jmjd1c, for which the z-score is -1.15.

Take GAAGAAGGAAAAAAACCCATT against Sec61b: the z-score is -1.19.

Turning to CCAAACGAAGGAAGCUGACTT against Taf6l, the z-score was -2.09 (active).

Turning to GGGAGUAUUACCUCCUUCATT against Igbp1b, the z-score was 0.00303.

Turning to GCAAGAGACCAUGAGAAAUTT against Ccdc18, the z-score was -0.149.

With GGAGUCCUCUAAUGUAAAUTT against Elovl4, the z-score is 0.0471.

For the sequence GGAAGAGAGGGUGAAUAUGTT against Tmem41b, the z-score was -2.56 (active).

For the sequence GGAAAGAAGAAACAUUCCUTT against Socs5, the z-score is 0.495.

Regarding GGAAAGAGAAAAACAACCATT against Cngb3, the z-score was -0.522.

In the case of CGAGGAUUUCUAUCCUGACTT against Ascc1, the z-score is -0.764.

As for GGCAGAUCAGAAUUGAAUUTT against Fgd6, the z-score was -0.528.

On to GGGUGAUCUGUAGUAUUUUTT against Olfr574, for which the z-score is -0.879.

In the case of CCCUCAACUUUCAGAUCAGTT against Naa10, the z-score was 2.81 (active).

As for GCUGUAAACCGAAUCAAAGTT against Khdc4, the z-score was 0.0586.

For GCCUCUCCUGUGAAUGACATT against Erlec1, the z-score was -0.699.

On to CUCUAGCUACUAUUUUCUCTT against Olfr824, for which the z-score is -1.57.

As for CGACCAGCCAUGGUACAAATT against Ptprd, the z-score is -0.83.

Turning to GGAAAUGAAUGGAAAUAGUTT against Ino80c, the z-score is -0.192.

As to GGGCCUAUGCUUACAAACGTT against Pkp3, the z-score is 2.37 (active).

In the case of GGAGAAGGAUCUGAACGAGTT against Nog, the z-score is -1.24.

Regarding CCACUUUCACAUGAAGUUATT against Eif2s3x, the z-score was -0.7.

Regarding CCUGCACUACUGGAUUGGATT against Vill, the z-score was 0.265.

As to UAGGAGAUAUCUGCUACCGTT against Fbxw16, the z-score is -2.53 (active).

As to CGAUGCUAGAGAUUAAUCATT against Rdh10, the z-score is -0.0597.

In the case of GCUAGCAAGUGAGAUGGAGTT against Mbd3l1, the z-score is 1.58.

For GGAAUGCUAUCAGAGAAGATT against Zmym5, the z-score is -0.0365.

As to CGAAGUGAAGAUUUACAGCTT against Nol10, the z-score was -0.106.

As to GGAUCAACAUCAGAGUUCUTT against Zfp119b, the z-score is -0.562.

With GCUUCGGCCUCAGUAUUCATT against Pigb, the z-score was 0.0355.

Take GGUGUCUUUCUUCACUCUUTT against Olfr862: the z-score is 0.225.

For CCCUCCACAGAUGAACACCTT against Lgals4, the z-score was -2.02 (active).

Consider GGUUCAUUGUGUCUCUGGCTT against Grk1, for which the z-score was -0.378.

As to GGUUAUGAUCGGCAUCGCUTT against Fam24a, the z-score was -1.46.

As for GGUACUGGAAAGAAAUGAGTT against Exph5, the z-score is 0.356.

Consider GGUAGAAAAAACACAAACGTT against Ppp2r3c, for which the z-score is 1.43.

In the case of GACAAGCUGUGGAGAAGUGTT against Lce1b, the z-score is 0.298.

Regarding GGAGCACAGUUUUGGUGCUTT against Olfr576, the z-score was 1.82.

Regarding GGAGGUGUUAGAUUUUGACTT against Asrgl1, the z-score was -0.295.

On to GGGUCAGUGUGGAGAGUACTT against Col13a1, for which the z-score is 0.679.

Turning to “GCGGCUUUGGCAAUUCUCUTT against Olfr1361”, the z-score is -1.13.

Consider GGAAAUCAGAGCUGAGUUATT against Ankrd6, for which the z-score is 0.0763.

GGGUAACAGAUGAAGGGUCTT against Synpo2l: the z-score is 2.48 (active).

As for GGACAACAUUGACAAGUUCTT against Clcn7, the z-score was 1.36.

Regarding GGUUUUAUGAGAAAGCAGATT against Ogfod1, the z-score was 0.0298.

As to GGUUCGACUUUCUUUGCCATT against Ola1, the z-score is -0.614.

Consider GGAAGAGGAUAGGCAGGAATT against Gfer, for which the z-score was 2.03 (active).

Take GGCCCAUCUGAGGAAGCUUTT against Magea4: the z-score is -1.55.

On to CCCACAACUGCAAAUUGUGTT against Olfr782, for which the z-score is -1.21.

In the case of GGUGAUAUGUGUGGGCUUGTT against Fahd2a, the z-score was -2.06 (active).

For the sequence CGAGCACCUAUUCAUCAUATT against Tdo2, the z-score was 0.889.

For GCUGCAUCUAAAGCCUUAATT against Olfr661, the z-score was 1.41.

GGCUCAAAGCCAAUCUGAATT against Recql4: the z-score was 2.06 (active).

On to GGUACAAACUCUCCCUAGATT against Ube2c, for which the z-score is -1.29.

Turning to CCUGCUUUGUAUCUCCUCCTT against Csprs, the z-score was 0.184.

As for GGUUCUUAAUGCAUUCCCGTT against Cyp2d9, the z-score was -0.786.

As for GGUUUUUGAGUUUCUGAUUTT against Vps8, the z-score is 1.28.

GGCAGCUUAGCUGUUCGUCTT against Socs4: the z-score was -0.664.

For the sequence “GCAGAUUAGCUUCGUCAACTT against Top2a”, the z-score was -0.588.

In the case of CCCUGGUUGUUUGUAGAGUTT against Armt1, the z-score was 2.38 (active).

For GGCAUGAGUGCAUUUGCUATT against Ifi203, the z-score is -0.673.

On to GUCUGGAUAUUUGACACUATT against Tmem60, for which the z-score was -0.637.

In the case of GGGCUGAAUAAGGAACUGUTT against Nudt16l2, the z-score is 1.46.

Take GGUUCAAAAGUCGAGCGAATT against Nudt9: the z-score is -0.137.

Take GGAGCAGCAGAAGAUCCUUTT against Olfr47: the z-score is 2.52 (active).

As for GGGAUUCGGUGAAGAUUUGTT against Nfe2l1, the z-score is -0.736.

As for GGAAGUUUGCUCCAGCCUUTT against Tmem33, the z-score is -0.202.

For CGCAGAUCAAUUUUCAUAGTT against Kif2a, the z-score is 0.471.

As for GCCCAUGUUAGAGGUUUUGTT against Rsph3a, the z-score is 0.838.

Consider GGCGCAUUAGCAGAGACUGTT against Mrps5, for which the z-score was 4.17 (active).

GGCCCAUUCAGAUCAUCCATT against Vmn1r65: the z-score is -0.197.

Take GCCACGUAGACUGAUAUAGTT against Irf5: the z-score was -1.16.

For GGGACUUAUGUCCAGGAAGTT against Agap3, the z-score was -1.09.

GGAAUAUCCGUAAUAACUATT against Grin2b: the z-score was 2.82 (active).

On to GGAGGAAGACAUUGUGUGUTT against Tnfrsf11b, for which the z-score is -0.309.

For the sequence GGAAAAAAAAGUCUUCCUATT against Ttll6, the z-score was -0.0777.

Consider GCUCAGAGACAAGCAACUGTT against Kcnk7, for which the z-score is 0.247.

For GGAAUCAACUUGGUGGCUCTT against Rxrg, the z-score is -0.0611.

With GGCAGUGGUUAAAGGUUCCTT against Lrp6, the z-score was 2.27 (active).

Take GGGACCAAGAAGGAUAACUTT against Flrt1: the z-score is 1.4.

GCGAUUCAGAGACCUAUGGTT against Aven: the z-score was -2.22 (active).

For the sequence GGGAUCAGAGAUAUAGCCATT against Vmn1r192, the z-score was -1.74.

For the sequence GGUUUGAAUGAAUUCAAGGTT against 6030452D12Rik, the z-score was 0.785.

In the case of GGCAGAUUCAGAAUUGUCUTT against Il17a, the z-score is -2.58 (active).

On to “CGAAUCAUGUGUUUGCACATT against Camkk2”, for which the z-score was 1.21.

With GCAGCCAUACAGCUUAUAUTT against Cyb561d2, the z-score was 0.382.

For GGAAACCAGAAAAACUGAATT against Parg, the z-score was 0.653.

On to GGGUUUCUUCGUGUCUAUUTT against Pth2r, for which the z-score was 1.56.

For the sequence GGUCUCAUAGAGUGUUACUTT against Anapc7, the z-score is 4.38 (active).

As to CCUACCAAAACGACUAUAUTT against Pnma3, the z-score was -1.29.

On to GGGAGUUCAACUUGAUGUATT against Irf6, for which the z-score is -1.45.

As to GCAAUGAGGAGUAUAUGUATT against Rfx5, the z-score is 2.89 (active).

Consider GGGAGAGAGUUGGCUCUGATT against Prg3, for which the z-score was -0.184.

Take GCCUUCAUUAUUUUAAUGCTT against Ilf3: the z-score is 0.0185.

For the sequence GCUUUCAUAGAAUCUUGGCTT against Rnf24, the z-score is 0.709.

Turning to CCAUCAGUAUUCACAACAATT against Usp42, the z-score is -3.12 (active).

With CCCUGCAUUUGUCAAUUAUTT against Hnrnpl, the z-score was -0.161.

For GUUACCUCAGUGUUAUACUTT against Olfr45, the z-score was 1.7.

As for GGCUGAAGCUCGACUGAAGTT against Abcf3, the z-score is 2.35 (active).

Take “CCAAAGCUAAAACGGGUGGTT against Tppp3”: the z-score is 0.597.

As for GGAUAACAGAGAUUUCUCCTT against Il15ra, the z-score is 0.0534.

With GCCAUGGCAUAAAAACUGGTT against P2rx6, the z-score is -0.329.

Take UGCCUGUAAACCAACAAGGTT against Prb1: the z-score is -2.04 (active).

For GGGUCUCAGCAGUGCAAACTT against Txnip, the z-score is -0.486.

On to CCUUGAGUGAAAGAAUUGATT against Tmprss11d, for which the z-score is -0.609.

Consider GGAAGUGCUGAAGGUGUACTT against Spire2, for which the z-score was 2.38 (active).
